# Compound activity: PubChem, DiRusso Lab, Biochemistry Department, University of Nebraska
# Many of the other results were omitted from the sample, so hits are more common in it than they were.
# Chlamy TAG: increases triacylglycerol in Chlamydomonas reinhardtii; Chlamydomonas reinhardtii TAG, Nile Red fluorescence, 72 h; calls only at 10 µM (by protocol); 44,000 compounds, 0.84% hits; call rule not given here;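 also: hits raise Nile Red signal meaning more stored TAG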
# Calls only; i = inactive; + = active, no number.
SMILES,Chlamy TAG
O=C(O)CC(Cc1ccccc1)C(=O)Nc1ccc(F)cc1 (stereo not given),i
O=C(c1ccccc1F)N1CCN(Cc2ccccc2[N+](=O)[O-])CC1,i
Cc1ccc(OCC(O)CN(C)C2CCCCC2)cc1C (stereo not given),+
CC(C)C(NS(=O)(=O)c1cccs1)C(C)C,+
CCOc1ccccc1C(=O)NCCc1cccc(Cl)c1,i
Cc1cc(OCC(O)CN2CCN(CCO)CC2)ccc1C(C)C (stereo not given),+
Cc1cc(Br)ccc1OCCCN1CCOCC1,i
COc1ccc(CNC2CC(=O)N(c3ccc(I)cc3)C2=O)cc1 (stereo not given),i
CN1CCN(CCCOc2ccc(C(=O)c3ccccc3)cc2)CC1,i
CCC(=O)c1ccc(Oc2nnc(-c3ccccc3)c3ccccc23)cc1,i
COc1cc2c(cc1OC)CN(Cc1cccc(F)c1)CC2,i
Cc1ccc(OCCCCn2ccnc2)c(Br)c1,i
O=C(Nc1cccc([N+](=O)[O-])c1)C1CCN(S(=O)(=O)c2ccc(F)cc2)CC1,i
O=C(Nc1nc2ccccc2n1CCOc1ccccc1)c1ccc([N+](=O)[O-])cc1,i
Cc1ccc(OCC(O)CN(C)C)cc1 (stereo not given),i
O=C(C1CCN(CC2CCCCC2)CC1)N1CCN(c2ccccc2)CC1,i
Cc1ccc(OCCCN2CCOCC2)c(C)c1,+
CCc1nc2c(cnn2-c2ccccc2)c(=O)n1-c1cccnc1,i
O=[N+]([O-])c1ccc(C(O)CN2CCN(Cc3ccccc3)CC2)cc1 (stereo not given),+
O=C(Nc1ccc(Cc2ccncc2)cc1)c1cc(Br)ccc1Cl,+
Cc1cc(C)c(NC(=O)COc2ccccc2[N+](=O)[O-])c(C)c1,+
COc1ccccc1CC(=O)Nc1ccc(C)cc1,i
OC(COc1ccc(Cl)cc1Cl)CN1CCc2ccccc2C1 (stereo not given),i
C=CCc1cc(C)ccc1OCCCCN1CCCC1,i
Cc1cc(C)n(CC(O)COc2ccc(C(C)C)c(C)c2)n1 (stereo not given),i
SMILES,Chlamy TAG
COc1ccc(CN2CCCCC2C)c(C)c1C (stereo not given),i
Cc1ccccc1CSCC(=O)Nc1ccccc1C(=O)N1CCCC1,i
COc1ccc(OC)c(CN2CCN(Cc3ccc([N+](=O)[O-])cc3)CC2)c1,+
Cc1ccc(OCCCCN2CCCCC2)c(C)c1,+
COc1ccc(OC)c(NS(=O)(=O)c2ccccc2[N+](=O)[O-])c1,i
Clc1ccc(OCCN2CCOCC2)c(Br)c1,i
COc1cc2c(cc1OC)CN(Cc1ccc(F)cc1)CC2,+
O=C1C(=O)N(c2ccccn2)C(c2ccc(Cl)cc2)C1=C(O)c1ccccc1 (stereo not given),i
COc1ccc(Cl)cc1NS(=O)(=O)c1cc(Cl)ccc1OC,i
Cc1ccc(OCCCCN2CCCC2)c(Br)c1,+
CCOc1ccccc1N(CC(=O)NC(C)c1ccccc1)S(C)(=O)=O (stereo not given),i
CCOc1cc(/C=C(\C#N)c2nc(-c3ccc(OC)cc3)cs2)ccc1O,i
CC(=O)c1cccc(NC(=O)c2cc(Br)ccc2Cl)c1,i
Cc1ccc(CN2CCC(C(=O)N3CCN(c4ccccc4F)CC3)CC2)o1,+
Cc1ccc(OCC(O)CN2CCN(c3ccccc3)CC2)c(C)c1 (stereo not given),i
COc1cc(C(=O)Nc2ccc(S(=O)(=O)NC(C)=O)cc2)cc(OC)c1OC,i
CCOC(=O)N1CCN(CC(O)COc2ccc(C(C)(C)C)cc2)CC1 (stereo not given),i
O=[N+]([O-])c1ccc(CN2CCCCCC2)cc1,i
CC(C)(C#CCN1CCOCC1)OCCC#N,i
CCCNC(=O)c1ccccc1NC(=O)c1ccccc1,i
COc1ccc(NC(=O)c2ccc(C)c(Cl)c2)cc1,i
CC1CN(CC(O)COc2ccc(Cl)cc2Cl)CC(C)O1 (stereo not given),i
Cc1ccc(OCCN2CCOCC2)c(Br)c1,i
CCOc1cccc(OCCN2CCCC2)c1,i
O=[N+]([O-])c1ccc(N2CCN(Cc3ccccc3)CC2)nc1,i
SMILES,Chlamy TAG
CN1CCN(CCOCCOc2ccc(Cl)cc2C(C)(C)C)CC1,i
O=C(c1ccncc1)N1CCN(Cc2ccccc2[N+](=O)[O-])CC1,i
Clc1cc(Br)ccc1OCCCN1CCCC1,i
O=C(NCCc1ccccc1)C1CCN(Cc2ccccc2Cl)CC1,i
Cc1ccc(CN(c2ccc(C(=O)NC3CCCCC3)cc2)S(C)(=O)=O)cc1,i
COc1ccc(CN(C)C2CCN(C)CC2)c(OC)c1OC,i
CC(C)=CCC/C(C)=C/CN1CCCN(C)CC1,i
CC(C)(C)c1ccc(C(=O)N2CCCCCC2)cc1,i
COCCNS(=O)(=O)c1cc(Cl)ccc1OC,+
O=C(NC1CCCCCC1)c1ccc([N+](=O)[O-])cc1,i
CC1CN(CC(O)COc2ccc(C(C)(C)C)cc2)CC(C)O1 (stereo not given),+
CCOc1ccc(OCCOCCN2CCCC2)cc1,i
OC1CCCN(Cc2ccc3c(c2)Cc2ccccc2-3)C1 (stereo not given),i
